Data: PubChem BioAssay (NCATS)
A number with no mark means an inactive call. Calls follow the shape of the dose curve; as a rule, active = well fitted curve in the direction sought with a large enough effect; inconclusive = small, poorly fitted or top-dose-only effect, or another doubt; inactive = no such curve, though single readings can be large or run the other way.

Target: Methanococcus maripaludis chaperonin (MmCpn) (UniProt Q6LX38)
Test: High-Throughput Screening for Modulators of Cytosolic Chaperonin Activity: MmCpn Primary Screen (AID 488978); also: 0% is about no effect
Conditions: Purified MmCpn ATPase activity, ADP HTRF detection, 10 min; series mostly up to 76.9 µM; activity change, negative = inhibition: at the top concentration
Text: Chaperonins are key components of the cellular chaperone machinery. These large complexes consist of two stacked 7-9 membered rings, each containing a central cavity. Substrates are folded within the cavity in an ATP-dependent manner. TRiC is a complex of eight different, essential proteins. As each of the genes encoding the eight subunits is essential for cell viability and no protocol has been developed to overexpress this enzyme to high levels, several groups have turned to the archaeal homolog of TRiC from Methanococcus maripaludis (MmCpn) as a model system for the study of the type II chaperonin family.
MmCpn was kindly provided by the laboratory of Judith Frydman.
1. Dispense 1.5 ul enzyme of either TriC at 100 nM or MmCpn at 50 nM final concentration.
2. Transfer 23 nl of compound to plate, incubate 5 min at RT.
3. 1.5 ul ATP at 30 uM at final concentration dispensed into plate.
4. Incubate for 10 minutes at 37C (MmCPN), 30C (TriC).
5. 3 ul of the Cisbio ADP Transcreener HTRF detection reagent prepared according to protocol dispensed into plate.
6. Incubate for 5 minutes.
7. Read using EnVision plate reader at Excitation = 320nm and Emission = 590nm, 665nm

Methanococcus maripaludis chaperonin (MmCpn), sequence (Q6LX38 1-543): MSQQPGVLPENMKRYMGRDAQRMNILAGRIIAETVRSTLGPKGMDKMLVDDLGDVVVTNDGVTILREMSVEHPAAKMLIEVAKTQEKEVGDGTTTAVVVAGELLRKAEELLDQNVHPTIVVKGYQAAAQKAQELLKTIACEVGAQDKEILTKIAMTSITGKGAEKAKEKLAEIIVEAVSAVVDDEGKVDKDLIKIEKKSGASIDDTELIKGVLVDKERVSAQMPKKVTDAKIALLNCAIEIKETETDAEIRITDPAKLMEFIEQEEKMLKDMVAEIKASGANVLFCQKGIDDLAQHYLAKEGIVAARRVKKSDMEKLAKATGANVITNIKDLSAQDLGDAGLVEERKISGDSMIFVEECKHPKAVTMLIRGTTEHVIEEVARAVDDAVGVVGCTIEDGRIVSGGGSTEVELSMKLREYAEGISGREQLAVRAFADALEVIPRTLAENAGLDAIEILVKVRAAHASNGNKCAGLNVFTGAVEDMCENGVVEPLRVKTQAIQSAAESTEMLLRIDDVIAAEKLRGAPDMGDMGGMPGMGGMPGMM

| SMILES | activity change, negative = inhibition |
| --- | --- |
| CNC1(C)C2CCC(C2)C1(C)C (stereo not given) | 2.53% |
| COc1ccc2c(c1OC)C(=O)O[C@@H]2[C@H]1c2c(cc3c(c2OC)OCO3)CCN1C | 2.3% |
| Cc1nc2sccn2c(=O)c1CCN1CCC(=C(c2ccc(F)cc2)c2ccc(F)cc2)CC1 | 1.13% |
| Cc1ccc(Cl)c(Nc2ccccc2C(=O)O)c1Cl | 3.98% |
| C[C@]12C=CC(=O)C=C1CC[C@H]1[C@@H]3C[C@@H](O)[C@](O)(C(=O)CO)[C@@]3(C)C[C@H](O)[C@@]12F | 6.84% |
| CCn1ccnc1CC1COc2ccccc2O1 (stereo not given) | -1.03% |
| CN(C)CC/C=C1\c2ccccc2COc2ccccc21 | -1.59% |
| CCN(CC)CCNC(=O)c1cc(S(C)(=O)=O)ccc1OC | 0.0086% |
| CCCC(C(=O)OCCN(CC)CC)(c1ccccc1)c1ccccc1 | 0.0621% |
| C[C@]12CCC(=O)C=C1CC[C@@H]1[C@@H]2C(=O)C[C@@]2(C)[C@H]1CC[C@]2(O)C(=O)CO | -0.143% |
| CC1=NS(=O)(=O)c2cc(Cl)ccc2N1 | 4.53% |
| CN(C)[C@@H]1C(=O)C(C(N)=O)=C(O)[C@@]2(O)C(=O)C3=C(O)c4c(O)ccc(Cl)c4[C@@H](O)[C@H]3C[C@@H]12 | -1.59% |
| Brc1c(NC2=NCCN2)ccc2nccnc12 | -6.26% |
| COC(=O)[C@@H](N)Cc1ccc(O)c(O)c1 | 1.29% |
| NS(=O)(=O)c1cc2c(cc1Cl)NC(C1CC3C=CC1C3)NS2(=O)=O (stereo not given) | 0.0956% |
| CCCN(CCC)CCc1cccc2c1CC(=O)N2 | 3.05% |
| CN(C)CC[C@@H](c1ccc(Br)cc1)c1ccccn1 | 0.486% |
| CC(C)(C)c1ccc(C(=O)CCCN2CCC(OC(c3ccccc3)c3ccccc3)CC2)cc1 | 2.25% |
| COc1cc2c(cc1OC)-c1cc(=Nc3c(C)cc(C)cc3C)n(C)c(=O)n1CC2 | 0.329% |
| COCC(=O)O[C@]1(CCN(C)CCCc2nc3ccccc3[nH]2)CCc2cc(F)ccc2[C@@H]1C(C)C | -1.93% |

| SMILES | activity change, negative = inhibition |
| --- | --- |
| CCO/C([O-])=N/c1c[n+](N2CCOCC2)no1 | 4.38% |
| Cc1cc(C)c(/C=C2\C(=O)Nc3ccccc32)[nH]1 | -1.27% |
| CC(C)(Oc1ccc(CCNC(=O)c2ccc(Cl)cc2)cc1)C(=O)O | -2.11% |
| Nc1c2c(nc3ccccc13)CCCC2O (stereo not given) | 1.48% |
| CN(C)CCN(Cc1cccs1)c1ccccn1 | -10.8% |
| CN=C(NC#N)NCCSCc1nc[nH]c1C | 0.326% |
| CCN(CC)CCNC(=O)c1ccc(NC(C)=O)cc1 | 0.959% |
| CC[N+](C)(C)c1cccc(O)c1 | 0.287% |
| Cc1ccc(/C(=C\CN2CCCC2)c2ccccn2)cc1 | -1.25% |
| CC(=O)[C@]1(O)Cc2c(O)c3c(c(O)c2[C@@H](O[C@H]2C[C@H](N)[C@H](O)[C@H](C)O2)C1)C(=O)c1ccccc1C3=O | -5.77% |
| CO[C@@]1(NC(=O)CSCC#N)C(=O)N2C(C(=O)O)=C(CSc3nnnn3C)CS[C@@H]21 | -0.94% |
| CCCCCN(CCCCC)C(=O)C(CCC(=O)O)NC(=O)c1ccc(Cl)c(Cl)c1 (stereo not given) | 0.681% |
| O=C(O)CN(CCOCCOCCN(CC(=O)O)CC(=O)O)CC(=O)O | -1.11% |
| CCCN(CCC)C(=O)C(CCC(=O)O)NC(=O)c1ccccc1 (stereo not given) | 3.92% |
| COc1ccc(CCN(C)CCCC(C#N)(c2cc(OC)c(OC)c(OC)c2)C(C)C)cc1OC (stereo not given) | 1.41% |
| C[C@]12CCC(=O)C=C1CC[C@@H]1[C@@H]2CC[C@@]2(C)[C@H]1CC[C@]2(O)C(=O)CO | -0.682% |
| Cc1nc2ccccn2c(=O)c1CCN1CCC(C(=O)c2ccc(F)cc2)CC1 | -0.942% |
| C#CCN(C)CCCOc1ccc(Cl)cc1Cl | -1.11% |
| O=C1NCN(c2ccccc2)C12CCN(CCCC(c1ccc(F)cc1)c1ccc(F)cc1)CC2 | 1.57% |
| c1cnc(N2CCN(Cc3ccc4c(c3)OCO4)CC2)nc1 | 2.84% |
